In the supplement of paper PMC4466140:

Molecular target: AgAbp1
Test: SPOT peptide array binding signal intensity (averaged, normalized) (arbitrary units (background-subtracted, floor 0; scale differs between SH3 domains)); higher = stronger binding of the SH3 domain to the peptide
Outline: (§1)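 Spot intensities were captured after detection with anti-GST antibody, an HRP-linked anti-mouse secondary and luminol, and quantified with Genespotter. The probes were GST-fused SH3 domains from four yeast species, produced in E. coli BL21(DE3), purified on glutathione Sepharose and incubated at 10 μg/ml overnight at 4°C on cellulose-bound synthetic 15-mer peptides with cysteines replaced by serines. Binding signal is the normalized, background-subtracted spot intensity averaged over replicates, and its arbitrary units differ between domains.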

Row | Binder | SPOT peptide array binding signal intensity
1 | QQEQNTPPLPPKPKS | 10.5

Molecular target: AgBbc1
Test: as above
Outline: as §1

Row | Binder | SPOT peptide array binding signal intensity
2 | QQEQNTPPLPPKPKS | ≤ 0

Molecular target: AgBem1-D1
Test: as above
Outline: as §1

Row | Binder | SPOT peptide array binding signal intensity
3 | QQEQNTPPLPPKPKS | ≤ 0

Molecular target: AgBzz1-D1
Test: as above
Outline: as §1

Row | Binder | SPOT peptide array binding signal intensity
4 | QQEQNTPPLPPKPKS | 194

Molecular target: AgBzz1-D2
Test: as above
Outline: as §1

Row | Binder | SPOT peptide array binding signal intensity
5 | QQEQNTPPLPPKPKS | 5.5

Molecular target: AgCyk3
Test: as above
Outline: as §1

Row | Binder | SPOT peptide array binding signal intensity
6 | QQEQNTPPLPPKPKS | ≤ 0

Molecular target: AgFus1
Test: as above
Outline: as §1

Row | Binder | SPOT peptide array binding signal intensity
7 | QQEQNTPPLPPKPKS | ≤ 0

Molecular target: AgHof1
Test: as above
Outline: as §1

Row | Binder | SPOT peptide array binding signal intensity
8 | QQEQNTPPLPPKPKS | 760

Molecular target: AgHse1
Test: as above
Outline: as §1

Row | Binder | SPOT peptide array binding signal intensity
9 | QQEQNTPPLPPKPKS | ≤ 0

Molecular target: AgLsb1
Test: as above
Outline: as §1

Row | Binder | SPOT peptide array binding signal intensity
10 | QQEQNTPPLPPKPKS | ≤ 0

Molecular target: AgLsb4
Test: as above
Outline: as §1

Row | Binder | SPOT peptide array binding signal intensity
11 | QQEQNTPPLPPKPKS | 151

Molecular target: AgMyo5
Test: as above
Outline: as §1

Row | Binder | SPOT peptide array binding signal intensity
12 | QQEQNTPPLPPKPKS | ≤ 0

Molecular target: AgNbp2
Test: as above
Outline: as §1

Row | Binder | SPOT peptide array binding signal intensity
13 | QQEQNTPPLPPKPKS | ≤ 0

Molecular target: AgRvs167
Test: as above
Outline: as §1

Row | Binder | SPOT peptide array binding signal intensity
14 | QQEQNTPPLPPKPKS | ≤ 0

Molecular target: AgSho1
Test: as above
Outline: as §1

Row | Binder | SPOT peptide array binding signal intensity
15 | QQEQNTPPLPPKPKS | 16.5

Molecular target: AgSla1-D1-D2
Test: as above
Outline: as §1

Row | Binder | SPOT peptide array binding signal intensity
16 | QQEQNTPPLPPKPKS | 2

Molecular target: AgSla1-D3
Test: as above
Outline: as §1

Row | Binder | SPOT peptide array binding signal intensity
17 | QQEQNTPPLPPKPKS | 3.75

Molecular target: CaAbp1-D1
Test: as above
Outline: as §1

Row | Binder | SPOT peptide array binding signal intensity
18 | QQEQNTPPLPPKPKS | 53

Molecular target: CaAbp1-D2
Test: as above
Outline: as §1

Row | Binder | SPOT peptide array binding signal intensity
19 | QQEQNTPPLPPKPKS | 33.5

Molecular target: CaBbc1
Test: as above
Outline: as §1

Row | Binder | SPOT peptide array binding signal intensity
20 | QQEQNTPPLPPKPKS | 9

Molecular target: CaBem1-D1
Test: as above
Outline: as §1

Row | Binder | SPOT peptide array binding signal intensity
21 | QQEQNTPPLPPKPKS | ≤ 0

Molecular target: CaBzz1-D1
Test: as above
Outline: as §1

Row | Binder | SPOT peptide array binding signal intensity
22 | QQEQNTPPLPPKPKS | 166

Molecular target: CaBzz1-D2
Test: as above
Outline: as §1

Row | Binder | SPOT peptide array binding signal intensity
23 | QQEQNTPPLPPKPKS | 34.8

Molecular target: CaCyk3
Test: as above
Outline: as §1

Row | Binder | SPOT peptide array binding signal intensity
24 | QQEQNTPPLPPKPKS | ≤ 0

Molecular target: CaFus1
Test: as above
Outline: as §1

Row | Binder | SPOT peptide array binding signal intensity
25 | QQEQNTPPLPPKPKS | 9

Molecular target: CaHof1
Test: as above
Outline: as §1

Row | Binder | SPOT peptide array binding signal intensity
26 | QQEQNTPPLPPKPKS | 0.25

Molecular target: CaHse1
Test: as above
Outline: as §1

Row | Binder | SPOT peptide array binding signal intensity
27 | QQEQNTPPLPPKPKS | 404

Molecular target: CaLsb1
Test: as above
Outline: as §1

Row | Binder | SPOT peptide array binding signal intensity
28 | QQEQNTPPLPPKPKS | 0.5

Molecular target: CaLsb4
Test: as above
Outline: as §1

Row | Binder | SPOT peptide array binding signal intensity
29 | QQEQNTPPLPPKPKS | 1300

Molecular target: CaMyo5
Test: as above
Outline: as §1

Row | Binder | SPOT peptide array binding signal intensity
30 | QQEQNTPPLPPKPKS | ≤ 0

Molecular target: CaNbp2
Test: as above
Outline: as §1

Row | Binder | SPOT peptide array binding signal intensity
31 | QQEQNTPPLPPKPKS | ≤ 0

Molecular target: CaRvs167
Test: as above
Outline: as §1

Row | Binder | SPOT peptide array binding signal intensity
32 | QQEQNTPPLPPKPKS | ≤ 0

Molecular target: CaRvs167-3
Test: as above
Outline: as §1

Row | Binder | SPOT peptide array binding signal intensity
33 | QQEQNTPPLPPKPKS | ≤ 0

Molecular target: CaSho1
Test: as above
Outline: as §1

Row | Binder | SPOT peptide array binding signal intensity
34 | QQEQNTPPLPPKPKS | 13.5

Molecular target: CaSla1-D1-D2
Test: as above
Outline: as §1

Row | Binder | SPOT peptide array binding signal intensity
35 | QQEQNTPPLPPKPKS | ≤ 0

Molecular target: CaSla1-D3
Test: as above
Outline: as §1

Row | Binder | SPOT peptide array binding signal intensity
36 | QQEQNTPPLPPKPKS | ≤ 0

Molecular target: ScAbp1
Test: as above
Outline: as §1

Row | Binder | SPOT peptide array binding signal intensity
37 | QQEQNTPPLPPKPKS | 5

Molecular target: ScBbc1
Test: as above
Outline: as §1

Row | Binder | SPOT peptide array binding signal intensity
38 | QQEQNTPPLPPKPKS | 2.5

Molecular target: ScBem1-D1
Test: as above
Outline: as §1

Row | Binder | SPOT peptide array binding signal intensity
39 | QQEQNTPPLPPKPKS | ≤ 0

Molecular target: ScBzz1-D1
Test: as above
Outline: as §1

Row | Binder | SPOT peptide array binding signal intensity
40 | QQEQNTPPLPPKPKS | 7

Molecular target: ScBzz1-D2
Test: as above
Outline: as §1

Row | Binder | SPOT peptide array binding signal intensity
41 | QQEQNTPPLPPKPKS | 3

Molecular target: ScCyk3
Test: as above
Outline: as §1

Row | Binder | SPOT peptide array binding signal intensity
42 | QQEQNTPPLPPKPKS | 1

Molecular target: ScFus1
Test: as above
Outline: as §1

Row | Binder | SPOT peptide array binding signal intensity
43 | QQEQNTPPLPPKPKS | ≤ 0

Molecular target: ScHof1
Test: as above
Outline: as §1

Row | Binder | SPOT peptide array binding signal intensity
44 | QQEQNTPPLPPKPKS | 109

Molecular target: ScHse1
Test: as above
Outline: as §1

Row | Binder | SPOT peptide array binding signal intensity
45 | QQEQNTPPLPPKPKS | ≤ 0

Molecular target: ScLsb1
Test: as above
Outline: as §1

Row | Binder | SPOT peptide array binding signal intensity
46 | QQEQNTPPLPPKPKS | 223

Molecular target: ScLsb2
Test: as above
Outline: as §1

Row | Binder | SPOT peptide array binding signal intensity
47 | QQEQNTPPLPPKPKS | ≤ 0

Molecular target: ScLsb3
Test: as above
Outline: as §1

Row | Binder | SPOT peptide array binding signal intensity
48 | QQEQNTPPLPPKPKS | 3310

Molecular target: ScLsb4
Test: as above
Outline: as §1

Row | Binder | SPOT peptide array binding signal intensity
49 | QQEQNTPPLPPKPKS | 67

Molecular target: ScMyo3
Test: as above
Outline: as §1

Row | Binder | SPOT peptide array binding signal intensity
50 | QQEQNTPPLPPKPKS | ≤ 0

Molecular target: ScMyo5
Test: as above
Outline: as §1

Row | Binder | SPOT peptide array binding signal intensity
51 | QQEQNTPPLPPKPKS | ≤ 0

Molecular target: ScNbp2
Test: as above
Outline: as §1

Row | Binder | SPOT peptide array binding signal intensity
52 | QQEQNTPPLPPKPKS | ≤ 0

Molecular target: ScPex13
Test: as above
Outline: as §1

Row | Binder | SPOT peptide array binding signal intensity
53 | QQEQNTPPLPPKPKS | 680

Molecular target: ScRvs167
Test: as above
Outline: as §1

Row | Binder | SPOT peptide array binding signal intensity
54 | QQEQNTPPLPPKPKS | 58.3

Molecular target: ScSho1
Test: as above
Outline: as §1

Row | Binder | SPOT peptide array binding signal intensity
55 | QQEQNTPPLPPKPKS | 152

Molecular target: ScSla1-D1-D2
Test: as above
Outline: as §1

Row | Binder | SPOT peptide array binding signal intensity
56 | QQEQNTPPLPPKPKS | ≤ 0

Molecular target: ScSla1-D3
Test: as above
Outline: as §1

Row | Binder | SPOT peptide array binding signal intensity
57 | QQEQNTPPLPPKPKS | ≤ 0

Molecular target: SpAbp1-D1
Test: as above
Outline: as §1

Row | Binder | SPOT peptide array binding signal intensity
58 | QQEQNTPPLPPKPKS | 23.5

Molecular target: SpBbc1
Test: as above
Outline: as §1

Row | Binder | SPOT peptide array binding signal intensity
59 | QQEQNTPPLPPKPKS | 0.5

Molecular target: SpBzz1-D1
Test: as above
Outline: as §1

Row | Binder | SPOT peptide array binding signal intensity
60 | QQEQNTPPLPPKPKS | 336

Molecular target: SpBzz1-D2
Test: as above
Outline: as §1

Row | Binder | SPOT peptide array binding signal intensity
61 | QQEQNTPPLPPKPKS | ≤ 0

Molecular target: SpCyk3
Test: as above
Outline: as §1

Row | Binder | SPOT peptide array binding signal intensity
62 | QQEQNTPPLPPKPKS | 1.5

Molecular target: SpHof1
Test: as above
Outline: as §1

Row | Binder | SPOT peptide array binding signal intensity
63 | QQEQNTPPLPPKPKS | ≤ 0

Molecular target: SpHof1-2
Test: as above
Outline: as §1

Row | Binder | SPOT peptide array binding signal intensity
64 | QQEQNTPPLPPKPKS | 12.2

Molecular target: SpHof1-3
Test: as above
Outline: as §1

Row | Binder | SPOT peptide array binding signal intensity
65 | QQEQNTPPLPPKPKS | 16

Molecular target: SpHse1
Test: as above
Outline: as §1

Row | Binder | SPOT peptide array binding signal intensity
66 | QQEQNTPPLPPKPKS | 28.2

Molecular target: SpLsb1
Test: as above
Outline: as §1

Row | Binder | SPOT peptide array binding signal intensity
67 | QQEQNTPPLPPKPKS | 585

Molecular target: SpLsb4
Test: as above
Outline: as §1

Row | Binder | SPOT peptide array binding signal intensity
68 | QQEQNTPPLPPKPKS | 1340

Molecular target: SpMyo1
Test: as above
Outline: as §1

Row | Binder | SPOT peptide array binding signal intensity
69 | QQEQNTPPLPPKPKS | ≤ 0

Molecular target: SpNbp2
Test: as above
Outline: as §1

Row | Binder | SPOT peptide array binding signal intensity
70 | QQEQNTPPLPPKPKS | ≤ 0

Molecular target: SpPex13
Test: as above
Outline: as §1

Row | Binder | SPOT peptide array binding signal intensity
71 | QQEQNTPPLPPKPKS | ≤ 0

Molecular target: SpRvs167
Test: as above
Outline: as §1

Row | Binder | SPOT peptide array binding signal intensity
72 | QQEQNTPPLPPKPKS | 462

Molecular target: SpSla1-D1-D2
Test: as above
Outline: as §1

Row | Binder | SPOT peptide array binding signal intensity
73 | QQEQNTPPLPPKPKS | ≤ 0

Molecular target: SpSla1-D3
Test: as above
Outline: as §1

Row | Binder | SPOT peptide array binding signal intensity
74 | QQEQNTPPLPPKPKS | ≤ 0
